Measured values from PubChem BioAssay.
“And” between values parts separate entries of the source, which are not always exact repeats. Equal entries are not always repeated. The source made the active and inactive calls. Unless noted, the rule behind the calls is not given here.

Assays:
[1] = reduced mouse 2C T cell binding to pMHC/ICAM-1 vesicles – MLPCN validation set, flow cytometry, LFA-1/ICAM-1 modulator project, pilot screen (AID 2523;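 active = response below a set limit, under 55% cells CD8-positive and vesicle-bound, and CD8 cells' 90th-percentile brightness under 279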;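 for vesicle binding response: mean PE anti-B7-1 fluorescence of CD8+ cells relative to row control; 100% = QL9-loaded vesicles with DMSO vehicle in the same plate row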); conditions: 2C mouse CD8+ T cells, at 7 µM, stronger effect = lower value; double positive events: measured here: CD8+/vesicle+ event percentage
[2] = target: Integrin beta-1 (Homo sapiens) + Integrin alpha-4 (Homo sapiens) (UniProt P13612+P05556); assay: alpha4beta1 integrin LIBS antibody binding reduction – U937 cells, HUTS-21 mAb, flow cytometry, validation set, VLA-4 allosteric modulator project, pilot screen (AID 2674;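 active = inhibition above 50%, about 3 SD of the validation set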;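 note: antibody binding induced by the VLA-4 ligand LDV present at three times its Kd; 0% = LDV ligand with antibody and no compound and 100% = antibody without LDV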); conditions: HUTS-21 LIBS mAb binding, at 6.7 µM, stronger effect = higher value
[3] = calorie-restriction mimetic ROS inhibitors, yeast – validation compound set, pilot screen (AID 2706;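 active = superoxide response below 65% of plate, a cut near 3 SD across the whole screen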;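 note: yeast exposed to compound for one week at 30 degrees C before staining; 100% = mean of all compound wells on the same plate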); conditions: S. cerevisiae aging, superoxide DHE fluorescence; at 10 µM; stronger effect = lower value
[4] = target: Beta-adrenergic receptor kinase 1 (Homo sapiens) (UniProt P25098); assay: GRK2 binders displacing RNA aptamer, biochemical, validation, human GRK2, bead flow cytometry (AID 488806;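 active = aptamer binding inhibition above 30%, about 3 SD of noise from non-fluorescent compounds; inactive = inhibition at or below 30%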); conditions: bead-bound GRK2, FAM-aptamer displacement, at 10 µM, stronger effect = higher value
[5] = target: AP-2 complex subunit beta (Homo sapiens) (UniProt P63010); assay: beta-arrestin/AP2 interaction blockers – biochemical, validation set, GST-AP2 beads, flow cytometry, pilot screen (AID 504541;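 active = inhibition above 54%, about 3 SD of non-fluorescent compounds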;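 note: AP2 carries R879A mutation and is captured from E. coli lysate; bead-bound FITC arrestin peptide fluorescence measuring arrestin peptide binding to AP2; 0% = DMSO wells and 100% = excess unlabeled arrestin peptide control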); conditions: FITC arrestin peptide, at 10 µM, stronger effect = higher value
[6] = cytosolic pH regulators acting via V-ATPase – S. cerevisiae, pHLuorin, HTS validation (AID 504600; in the data active = response above about 15%;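 note: plate controls were DMSO for no effect and reference compound for full effect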); conditions: V-ATPase proton transport, at 10 µM, stronger effect = higher value
[7] = tested on: anti-desmoglein-3 scFv antibody binding to human DSG3; assay: blockers of pathogenic pemphigus antibody–desmoglein-3 binding – biochemical, validation compound set, bead-based, flow cytometry, pilot screen (AID 588368;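 active = binding below the plate cutoff, the plate median minus 3 SD, with a reading above zero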;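 note: signal is the median channel fluorescence of bead-bound GFP antibody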); conditions: Protein G beads, DSG3-Fc, scFv-GFP binding, at 10 µM, stronger effect = lower value
[8] = tested on: Botulinum neurotoxin type F light chain protease (Clostridium botulinum); assay: Clostridium botulinum type F light chain protease inhibitors, microsphere substrate cleavage, validation (AID 588459); conditions: multiplex microsphere protease substrate cleavage assay, flow cytometry; at 10 µM; stronger effect = higher value
[9] = target: Botulinum neurotoxin type A (Clostridium botulinum) (UniProt P0DPI0); assay: BoNT/A light chain protease inhibitors, biochemical, multiplex microsphere flow cytometry, validation set (AID 588460); conditions: at 10 µM, stronger effect = higher value
[10] = target: Lethal factor (Bacillus anthracis) (UniProt P15917); assay: Bacillus anthracis lethal factor inhibition, microsphere flow cytometry protease assay, validation at 10 µM (AID 588461); conditions: multiplex microsphere protease cleavage assay, stronger effect = higher value
[11] = Nile Red efflux blockade in pump-expressing yeast – validation compound set, multiplex, phenotypic, pilot screen (AID 588506;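 active = efflux inhibition above 0.42, the validation set average plus 4 SD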;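 note: Nile Red retained in cells so higher fluorescence means more efflux inhibition; 0 = negative control wells and 1 = enniatin B 25 µM full block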); conditions: S. cerevisiae pump-expressing triplex, Nile Red efflux flow cytometry; at 10 µM; stronger effect = higher value
[12] = target: ATP-binding cassette sub-family B member 6 (Homo sapiens) (UniProt Q9NP58); assay: blockers of ABCB6-driven porphyrin uptake – K562-ABCB6 cells, flow cytometry, validation set, pilot screen (AID 588550;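 active = inhibition above the screen-wide mean plus 3 SD, about 51%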;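 note: 0% = DMSO wells and 100% = benzethonium chloride 70 µM positive control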); conditions: K562-ABCB6 porphyrin accumulation, 1 h, at 10 µM, stronger effect = higher value
[13] = AML differentiation inducers, ER-HoxA9 marrow cells – cell-based, GFP/MAC1 double positive, flow cytometry, validation set, primary screen (AID 588685;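 active = differentiation response of at least 50%, scaled between solvent and reference control, from cells with both markers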;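 note: compound exposure lasts four days before antibody staining and flow analysis; 0% = DMSO wells and 100% = 5 µM fulvestrant positive control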); conditions: stronger effect = higher value
[14] = hit retest on RPL19A-GFP reporter strain – cell-based, S. cerevisiae, flow cytometry, cherry picks, mother/daughter gates, confirmation (AID 2270;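 active = GFP response below 50% of the DMSO control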); conditions: 3 h, at 10 µM, stronger effect = lower value, 100 = same GFP as DMSO wells
[15] = yeast TOR pathway reporter LAP4-GFP change – cell-based, cherry picks, flow cytometry, mother/daughter gates, confirmation (AID 2271;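 active = GFP response above 150% of the DMSO control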;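 note: ratio of sample to DMSO plate mean so 100% equals DMSO level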); conditions: S. cerevisiae LAP4-GFP strain, 3 h, at 10 µM, stronger effect = higher value
[16] = TOR pathway CIT2 reporter hit retest – S. cerevisiae, GFP fusion, cherry picks, mother/daughter gates, confirmation (AID 2274;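 active = GFP response above 150% of the DMSO level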); conditions: S. cerevisiae CIT2-GFP strain, flow cytometry, 3 h, at 10 µM, stronger effect = higher value
[17] = measured here: daughter cell gate
[18] = measured here: mother cell gate
[19] = measured here: daughter cell gate response
[20] = measured here: mother cell gate response

Chain of Integrin beta-1 (Homo sapiens) + Integrin alpha-4 (Homo sapiens) (P05556 whole entry, looked up): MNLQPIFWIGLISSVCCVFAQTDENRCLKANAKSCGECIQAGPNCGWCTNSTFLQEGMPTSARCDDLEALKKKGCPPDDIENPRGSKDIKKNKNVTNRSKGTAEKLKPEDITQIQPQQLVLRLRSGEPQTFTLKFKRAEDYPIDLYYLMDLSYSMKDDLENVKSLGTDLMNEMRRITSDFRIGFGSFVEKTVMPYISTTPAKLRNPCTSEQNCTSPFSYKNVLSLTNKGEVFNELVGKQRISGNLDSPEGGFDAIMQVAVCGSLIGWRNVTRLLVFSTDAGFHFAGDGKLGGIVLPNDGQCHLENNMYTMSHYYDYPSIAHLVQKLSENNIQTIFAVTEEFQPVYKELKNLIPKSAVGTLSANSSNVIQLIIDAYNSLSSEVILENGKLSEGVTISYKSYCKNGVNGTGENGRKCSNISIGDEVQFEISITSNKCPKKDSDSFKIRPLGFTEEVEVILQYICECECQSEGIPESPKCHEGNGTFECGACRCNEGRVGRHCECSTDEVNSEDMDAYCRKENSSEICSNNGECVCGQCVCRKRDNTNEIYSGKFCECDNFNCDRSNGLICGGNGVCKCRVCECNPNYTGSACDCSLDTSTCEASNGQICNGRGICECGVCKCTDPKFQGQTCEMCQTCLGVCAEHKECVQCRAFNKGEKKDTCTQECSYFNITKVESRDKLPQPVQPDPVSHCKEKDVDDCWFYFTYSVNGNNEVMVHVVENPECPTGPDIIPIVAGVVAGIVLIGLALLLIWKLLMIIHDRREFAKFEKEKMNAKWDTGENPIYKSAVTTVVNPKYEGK
Chain of Integrin beta-1 (Homo sapiens) + Integrin alpha-4 (Homo sapiens) (P13612 whole entry, looked up): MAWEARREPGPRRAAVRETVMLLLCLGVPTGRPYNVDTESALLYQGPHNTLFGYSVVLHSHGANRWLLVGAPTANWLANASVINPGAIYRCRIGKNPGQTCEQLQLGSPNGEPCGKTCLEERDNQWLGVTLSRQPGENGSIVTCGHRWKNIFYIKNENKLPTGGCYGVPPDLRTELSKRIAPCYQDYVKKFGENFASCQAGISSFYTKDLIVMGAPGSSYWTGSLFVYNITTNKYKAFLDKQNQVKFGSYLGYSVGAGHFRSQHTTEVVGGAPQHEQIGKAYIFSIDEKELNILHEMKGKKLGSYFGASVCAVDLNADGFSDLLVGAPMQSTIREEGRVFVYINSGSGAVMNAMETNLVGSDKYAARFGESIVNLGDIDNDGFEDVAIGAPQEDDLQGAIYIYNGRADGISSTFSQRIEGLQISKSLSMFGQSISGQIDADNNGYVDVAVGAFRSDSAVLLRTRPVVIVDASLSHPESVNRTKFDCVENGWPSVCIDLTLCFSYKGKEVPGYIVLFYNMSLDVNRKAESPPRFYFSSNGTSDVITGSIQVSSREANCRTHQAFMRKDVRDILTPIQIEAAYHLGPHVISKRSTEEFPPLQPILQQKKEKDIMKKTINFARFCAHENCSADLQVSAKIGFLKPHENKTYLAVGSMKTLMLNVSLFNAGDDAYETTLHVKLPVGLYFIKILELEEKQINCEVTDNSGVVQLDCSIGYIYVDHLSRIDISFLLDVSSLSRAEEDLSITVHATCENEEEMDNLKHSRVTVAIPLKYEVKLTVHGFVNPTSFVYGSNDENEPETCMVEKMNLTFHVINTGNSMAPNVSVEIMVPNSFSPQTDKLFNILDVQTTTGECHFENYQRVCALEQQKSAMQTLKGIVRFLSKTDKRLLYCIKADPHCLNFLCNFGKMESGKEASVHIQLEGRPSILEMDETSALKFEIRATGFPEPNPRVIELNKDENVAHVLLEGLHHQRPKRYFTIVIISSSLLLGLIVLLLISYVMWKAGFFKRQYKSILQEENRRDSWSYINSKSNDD
Chain of Botulinum neurotoxin type A (Clostridium botulinum) (P0DPI0 whole entry, looked up): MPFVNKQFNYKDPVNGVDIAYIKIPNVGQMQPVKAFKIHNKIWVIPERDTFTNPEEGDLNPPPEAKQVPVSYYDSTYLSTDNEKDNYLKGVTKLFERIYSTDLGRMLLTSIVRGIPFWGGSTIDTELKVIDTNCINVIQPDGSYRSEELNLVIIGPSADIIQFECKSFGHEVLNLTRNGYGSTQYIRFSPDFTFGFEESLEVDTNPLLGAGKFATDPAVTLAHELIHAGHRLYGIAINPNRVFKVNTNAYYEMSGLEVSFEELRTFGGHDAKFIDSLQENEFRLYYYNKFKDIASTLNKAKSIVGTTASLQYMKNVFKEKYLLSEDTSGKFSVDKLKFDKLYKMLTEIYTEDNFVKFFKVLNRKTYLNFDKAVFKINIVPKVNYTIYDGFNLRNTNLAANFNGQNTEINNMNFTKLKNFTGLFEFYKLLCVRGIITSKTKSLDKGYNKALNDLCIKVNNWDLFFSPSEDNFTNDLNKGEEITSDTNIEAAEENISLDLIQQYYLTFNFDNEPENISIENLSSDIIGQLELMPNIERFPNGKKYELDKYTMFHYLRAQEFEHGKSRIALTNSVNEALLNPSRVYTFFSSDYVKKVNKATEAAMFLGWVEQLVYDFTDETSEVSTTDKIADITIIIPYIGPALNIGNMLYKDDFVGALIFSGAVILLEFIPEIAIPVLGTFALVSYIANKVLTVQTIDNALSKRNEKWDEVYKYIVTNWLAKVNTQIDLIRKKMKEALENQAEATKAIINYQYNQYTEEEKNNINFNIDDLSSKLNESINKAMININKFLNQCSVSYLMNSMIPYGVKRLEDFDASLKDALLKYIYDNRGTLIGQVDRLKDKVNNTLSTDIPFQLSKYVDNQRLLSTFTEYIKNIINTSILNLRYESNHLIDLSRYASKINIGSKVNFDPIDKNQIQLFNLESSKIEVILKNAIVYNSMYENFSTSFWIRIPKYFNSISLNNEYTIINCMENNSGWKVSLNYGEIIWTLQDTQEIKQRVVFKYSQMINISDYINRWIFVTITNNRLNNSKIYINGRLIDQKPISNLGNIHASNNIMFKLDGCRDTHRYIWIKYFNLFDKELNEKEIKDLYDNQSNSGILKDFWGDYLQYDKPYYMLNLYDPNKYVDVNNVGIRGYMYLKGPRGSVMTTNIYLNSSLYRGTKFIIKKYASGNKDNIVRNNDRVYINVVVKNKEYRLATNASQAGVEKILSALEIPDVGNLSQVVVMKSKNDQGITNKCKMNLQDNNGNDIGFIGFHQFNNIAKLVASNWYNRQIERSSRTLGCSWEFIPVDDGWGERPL
Chain of Lethal factor (Bacillus anthracis) (P15917 whole entry, looked up): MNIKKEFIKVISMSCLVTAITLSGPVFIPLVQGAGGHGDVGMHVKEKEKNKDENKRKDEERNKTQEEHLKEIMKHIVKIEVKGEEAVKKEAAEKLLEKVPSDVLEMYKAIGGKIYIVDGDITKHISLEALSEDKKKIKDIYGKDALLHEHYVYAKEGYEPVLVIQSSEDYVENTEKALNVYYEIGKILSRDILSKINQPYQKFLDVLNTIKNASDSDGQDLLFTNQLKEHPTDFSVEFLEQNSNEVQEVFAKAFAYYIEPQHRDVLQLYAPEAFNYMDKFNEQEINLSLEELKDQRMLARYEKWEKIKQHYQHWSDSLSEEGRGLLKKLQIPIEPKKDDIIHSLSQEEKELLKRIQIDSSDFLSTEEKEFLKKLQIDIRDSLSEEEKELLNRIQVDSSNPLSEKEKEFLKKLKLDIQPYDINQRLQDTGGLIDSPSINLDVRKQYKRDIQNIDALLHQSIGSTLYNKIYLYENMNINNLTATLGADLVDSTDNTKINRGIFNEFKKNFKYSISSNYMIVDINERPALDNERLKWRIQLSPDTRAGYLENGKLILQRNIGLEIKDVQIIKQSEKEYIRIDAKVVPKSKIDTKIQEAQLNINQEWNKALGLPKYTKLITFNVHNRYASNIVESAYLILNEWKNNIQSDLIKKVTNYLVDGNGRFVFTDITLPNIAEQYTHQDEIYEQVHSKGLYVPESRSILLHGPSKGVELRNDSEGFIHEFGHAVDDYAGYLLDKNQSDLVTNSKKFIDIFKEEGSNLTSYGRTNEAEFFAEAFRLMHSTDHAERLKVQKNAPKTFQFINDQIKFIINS
Chain of Beta-adrenergic receptor kinase 1 (Homo sapiens) (P25098 whole entry, looked up): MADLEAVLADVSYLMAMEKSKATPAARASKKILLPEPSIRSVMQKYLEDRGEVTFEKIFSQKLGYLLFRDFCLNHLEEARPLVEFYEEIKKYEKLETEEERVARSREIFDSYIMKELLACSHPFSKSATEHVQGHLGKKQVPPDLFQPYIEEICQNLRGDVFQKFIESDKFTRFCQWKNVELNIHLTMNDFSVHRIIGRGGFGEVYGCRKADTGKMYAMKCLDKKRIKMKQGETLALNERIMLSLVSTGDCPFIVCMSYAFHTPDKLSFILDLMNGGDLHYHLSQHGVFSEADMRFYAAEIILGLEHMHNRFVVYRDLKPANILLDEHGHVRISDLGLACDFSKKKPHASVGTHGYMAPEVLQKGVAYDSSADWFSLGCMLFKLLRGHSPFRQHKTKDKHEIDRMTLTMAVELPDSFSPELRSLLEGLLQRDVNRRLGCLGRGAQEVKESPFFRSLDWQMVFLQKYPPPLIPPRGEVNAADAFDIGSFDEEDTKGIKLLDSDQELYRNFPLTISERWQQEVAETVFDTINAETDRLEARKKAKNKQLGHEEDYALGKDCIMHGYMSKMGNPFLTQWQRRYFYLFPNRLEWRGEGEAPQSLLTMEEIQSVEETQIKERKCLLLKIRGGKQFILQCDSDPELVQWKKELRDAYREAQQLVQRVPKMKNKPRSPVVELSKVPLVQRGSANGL

For `CC(=O)Nc1cc([As](=O)(O)O)ccc1O`, the double positive events [1] was 62.8%, the vesicle binding response [1] was 170% (inactive) and the inhibition [2] was 0.59% (inactive). For the same molecule, the superoxide response (% of plate) [3] was 92.8% (inactive), the aptamer binding inhibition [4] was 0% (inactive) and the inhibition [5] was -6.36% (inactive). For the same molecule, the response [6] was 1.26% (inactive), the binding (% of control) [7] was 101% (inactive) and the inhibition [8] was 1% (inactive). For the same molecule, the inhibition [9] was -1.3% (inactive), the inhibition [10] was 5.5% (inactive) and the efflux inhibition (fraction of control) [11] was 0 (inactive). The inhibition [12] was 6% (inactive) and the differentiation response [13] was -0.06% (inactive).
For `C#C[C@]1(O)CC[C@H]2[C@@H]3CCC4=CC(=O)CC[C@@H]4[C@H]3CC[C@@]21CC`, the inhibition [8] was -0.6% (inactive) and the inhibition [9] was -1.3% (inactive).
For `Nc1ccc([As](=O)(O)O)cc1`, the double positive events [1] was 53.2%, the vesicle binding response [1] was 190% (inactive) and the inhibition [2] was 7.22% (inactive). For the same molecule, the superoxide response (% of plate) [3] was 108% (inactive), the aptamer binding inhibition [4] was 2% (inactive) and the inhibition [5] was -9.89% (inactive). For the same molecule, the response [6] was -3.63% (inactive), the binding (% of control) [7] was 99.6% (inactive) and the inhibition [8] was -3.5% (inactive). For the same molecule, the inhibition [9] was -1.7% (inactive), the inhibition [10] was 6.8% (inactive) and the efflux inhibition (fraction of control) [11] was -0.35 (inactive). For the same molecule, the inhibition [12] was 3% (inactive) and the differentiation response [13] was -0.2% (inactive).
For `Clc1ccc(COC(Cn2ccnc2)c2ccc(Cl)cc2Cl)c(Cl)c1` (centres undefined), the double positive events [1] was 71.9%, the vesicle binding response [1] was 306% (inactive) and the inhibition [2] was -1.12% (inactive). The superoxide response (% of plate) [3] was 76.7% (inactive), the aptamer binding inhibition [4] was 4% (inactive) and the inhibition [5] was -8.06% (inactive). For the same molecule, the response [6] was 75% (active), the binding (% of control) [7] was 104% (inactive) and the inhibition [8] was 0.4% (inactive). For the same molecule, the inhibition [9] was -0.5% (inactive), the inhibition [10] was -5.1% (inactive) and the efflux inhibition (fraction of control) [11] was 0.33 (inactive). The inhibition [12] was 5% (inactive) and the differentiation response [13] was -1.05% (inactive).
With `CC/C(=C\C=C\[C@@H]1C=C[C@@H]2CCC[C@H]2[C@@H]1C(=O)c1ccc[nH]1)[C@@H]1O[C@@H]([C@@H](C)C(=O)O)CC[C@@H]1C` the double positive events [1] was 60.2%, the vesicle binding response [1] was 275% (inactive) and the inhibition [2] was -7.08% (inactive). For the same molecule, the superoxide response (% of plate) [3] was 94% (inactive), the aptamer binding inhibition [4] was 2% (inactive) and the inhibition [5] was 0.83% (inactive). The response [6] was -0.4% (inactive), the binding (% of control) [7] was 107% (inactive) and the inhibition [8] was 1.9% (inactive). For the same molecule, the inhibition [9] was 0.5% (inactive), the inhibition [10] was -4.4% (inactive) and the efflux inhibition (fraction of control) [11] was 0 (inactive). For the same molecule, the inhibition [12] was -1% (inactive) and the differentiation response [13] was -4% (inactive).
For `O=C1/C(=C\c2ccc(Cl)c(Cl)c2)N2CCC1CC2`, the GFP response vs DMSO [14] was 102% (inactive), the GFP response vs DMSO [14, 17] was 101% and the GFP response vs DMSO [14, 18] was 99.1%. For the same molecule, the GFP response relative to DMSO [15] was 124% (inactive), the GFP response relative to DMSO [15, 19] was 119% and the GFP response relative to DMSO [15, 20] was 130%. The GFP response, % of DMSO [16] was 100% (inactive), the GFP response, % of DMSO [16, 17] was 101% and the GFP response, % of DMSO [16, 18] was 96.8%.
With `CCN(CC)c1ccc(C=C2C(=O)NC(=S)NC2=O)cc1` the GFP response vs DMSO [14] was 94.7% (inactive), the GFP response vs DMSO [14, 17] was 90.2% and the GFP response vs DMSO [14, 18] was 90%. For the same molecule, the GFP response relative to DMSO [15] was 128% (inactive), the GFP response relative to DMSO [15, 19] was 116% and the GFP response relative to DMSO [15, 20] was 131%. For the same molecule, the GFP response, % of DMSO [16] was 94.4% (inactive), the GFP response, % of DMSO [16, 17] was 95.8% and the GFP response, % of DMSO [16, 18] was 84.8%.
With `CN1[C@@H]2CC(OC(=O)[C@H](CO)c3ccccc3)C[C@H]1[C@@H]1O[C@@H]12` (some centres undefined) the inhibition [8] was -2.9% (inactive) and the inhibition [9] was -2.7% (inactive) and -1% (inactive).
In the case of `CCC(C)N1C(=O)/C(=C\c2cnc(N(C)C)nc2)C(=O)NC1=S` (centres undefined), the GFP response vs DMSO [14] is reported as 104% (inactive), the GFP response vs DMSO [14, 17] is reported as 98.4% and the GFP response vs DMSO [14, 18] is reported as 93.8%. The GFP response relative to DMSO [15] was 97.4% (inactive), the GFP response, % of DMSO [16] was 106% (inactive) and the GFP response, % of DMSO [16, 17] was 114%. For the same molecule, the GFP response, % of DMSO [16, 18] was 90.2%.
In the case of `NCCc1ccc(O)cc1`, the double positive events [1] is reported as 60%, the vesicle binding response [1] is reported as 185% (inactive) and the inhibition [2] is reported as -2.82% (inactive). The superoxide response (% of plate) [3] was 94.8% (inactive), the aptamer binding inhibition [4] was 2% (inactive) and the inhibition [5] was 5.64% (inactive). The response [6] was 5.09% (inactive), the binding (% of control) [7] was 107% (inactive) and the inhibition [8] was 5.4% (inactive). For the same molecule, the inhibition [9] was 0.3% (inactive), the inhibition [10] was -8.1% (inactive) and the efflux inhibition (fraction of control) [11] was -0.09 (inactive). For the same molecule, the inhibition [12] was -2% (inactive) and the differentiation response [13] was -11.9% (inactive).
With `NCC(O)c1ccc(O)cc1` (centres undefined) the double positive events [1] was 66.5%, the vesicle binding response [1] was 150% (inactive) and the inhibition [2] was -2.27% (inactive). The superoxide response (% of plate) [3] was 94.8% (inactive), the aptamer binding inhibition [4] was 2% (inactive) and the inhibition [5] was -8.51% (inactive). The response [6] was 2.02% (inactive), the binding (% of control) [7] was 103% (inactive) and the inhibition [8] was 1.9% (inactive). The inhibition [9] was 1% (inactive), the inhibition [10] was 6% (inactive) and the efflux inhibition (fraction of control) [11] was -0.35 (inactive). The inhibition [12] was 8% (inactive) and the differentiation response [13] was 2.46% (inactive).
For `O=C1NC(=S)N(c2ccccc2)C(=O)/C1=C/c1ccco1`, the GFP response vs DMSO [14] was 98.8% (inactive), the GFP response vs DMSO [14, 18] was 91.4% and the GFP response relative to DMSO [15] was 112% (inactive). For the same molecule, the GFP response relative to DMSO [15, 19] was 116%, the GFP response relative to DMSO [15, 20] was 111% and the GFP response, % of DMSO [16] was 84.8% (inactive). It also gave a GFP response, % of DMSO [16, 18] of 65.5%.
For `CC12CCC3C(CC=C4CC5(CCC43C)OCCO5)C1CCC2=O` (centres undefined), the double positive events [1] was 65.4%, the vesicle binding response [1] was 179% (inactive) and the inhibition [2] was -9.06% (inactive). The superoxide response (% of plate) [3] was 95.3% (inactive), the aptamer binding inhibition [4] was 3% (inactive) and the inhibition [5] was -3.19% (inactive). For the same molecule, the response [6] was 0.24% (inactive), the binding (% of control) [7] was 108% (inactive) and the inhibition [8] was 4.6% (inactive). The inhibition [9] was -0.8% (inactive), the inhibition [10] was 3.9% (inactive) and the efflux inhibition (fraction of control) [11] was -0.24 (inactive). The inhibition [12] was 15% (inactive) and the differentiation response [13] was -4.09% (inactive).
With `NC(N)=NC(=O)c1nc(Cl)c(N)nc1N` the inhibition [8] was -3.3% (inactive) and the inhibition [9] was -0.3% (inactive).
For `O=c1[nH]cnc2c1ncn2[C@@H]1O[C@H](CO)[C@@H](O)[C@H]1O`, the inhibition [8] was 1.2% (inactive), the inhibition [9] was 0.1% (inactive) and the inhibition [10] was -8% (inactive).
